Measurements taken from ChEMBL document CHEMBL3988442, “University of Dundee, Small-Polar-MMV Screening Library” (2021).
For some of these results: Measured potencies and affinities stand elsewhere.

What was measured:
Set-up in all cases: scale not given: direction of the effect not stated beside the values
[1] = target: Protein translocase subunit SecA (Escherichia coli (strain K12)) (UniProt P10408); assay: Assay to Identify E. coli SecA ATPase Inhibitors; format: functional; settings: 30 µM
[2] = target: T1, Ubiquitin-activating enzyme e1, putative (Leishmania donovani (strain BPK282A1)) (UniProt E9BSI1); assay: Leishmania donovani Ubiquitin Activating Enzyme (LdE1); format: functional; settings: 30 µM
T1 sequence (whole entry): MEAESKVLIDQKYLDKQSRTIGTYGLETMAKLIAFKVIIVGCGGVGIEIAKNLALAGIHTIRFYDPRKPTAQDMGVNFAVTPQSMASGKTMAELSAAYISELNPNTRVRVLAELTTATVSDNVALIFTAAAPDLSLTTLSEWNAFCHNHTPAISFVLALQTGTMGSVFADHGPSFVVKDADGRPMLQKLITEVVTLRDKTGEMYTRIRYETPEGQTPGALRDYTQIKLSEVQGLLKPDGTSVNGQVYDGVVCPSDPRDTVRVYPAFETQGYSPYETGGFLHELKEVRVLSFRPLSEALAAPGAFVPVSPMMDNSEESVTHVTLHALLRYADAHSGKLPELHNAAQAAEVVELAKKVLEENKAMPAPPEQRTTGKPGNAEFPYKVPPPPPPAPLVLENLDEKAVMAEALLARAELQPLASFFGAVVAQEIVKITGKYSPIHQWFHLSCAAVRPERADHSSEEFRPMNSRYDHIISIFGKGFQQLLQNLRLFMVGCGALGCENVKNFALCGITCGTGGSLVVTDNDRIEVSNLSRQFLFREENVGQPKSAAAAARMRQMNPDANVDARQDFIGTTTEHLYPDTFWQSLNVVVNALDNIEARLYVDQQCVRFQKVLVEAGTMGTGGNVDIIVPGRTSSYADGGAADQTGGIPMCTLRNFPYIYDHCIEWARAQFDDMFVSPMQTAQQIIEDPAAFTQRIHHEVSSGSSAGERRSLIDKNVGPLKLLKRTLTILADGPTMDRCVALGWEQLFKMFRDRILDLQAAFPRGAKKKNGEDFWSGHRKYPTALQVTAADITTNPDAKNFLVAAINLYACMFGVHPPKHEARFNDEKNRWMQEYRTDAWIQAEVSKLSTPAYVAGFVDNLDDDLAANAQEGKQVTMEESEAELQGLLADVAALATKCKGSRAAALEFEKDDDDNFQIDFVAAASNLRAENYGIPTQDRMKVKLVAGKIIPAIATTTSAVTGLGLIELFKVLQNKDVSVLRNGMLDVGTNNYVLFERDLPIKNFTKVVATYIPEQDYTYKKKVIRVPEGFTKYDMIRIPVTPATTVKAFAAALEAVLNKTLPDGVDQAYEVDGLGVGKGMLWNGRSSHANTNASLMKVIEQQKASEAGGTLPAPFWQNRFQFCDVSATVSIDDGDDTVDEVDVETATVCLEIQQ

[3] = target: AMP-activated protein kinase, AMPK (Homo sapiens) (UniProt P54646+O43741+P54619+Q9UGJ0+Q9Y478+Q13131+Q9UGI9); assay: AMP-dependent Kinase enzyme assay. An in vitro enzyme assay that detects ADP turnover that is directly proportional to AMPK activity. This uses naive AMPK that is activated during the assay with MK-8722; format: functional; settings: 30 µM
[4] = target: Sialic acid-binding Ig-like lectin 9 (Homo sapiens) (UniProt Q9Y336); assay: Hs-Siglec9 ALPHAscreen SOP 20170721; settings: 10 µM
[5] = tested on: Trypanosoma cruzi; assay: Trypanosoma cruzi phosphomannomutase and mannose-1-phosphate guanylyltransferase assay; format: functional; settings: 10 µM
[6] = target: T2, Arginase-2, mitochondrial (Homo sapiens) (UniProt P78540); assay: in vitro enzyme assay to detect the production of urea directly proportional to the activity of Arginase II; format: functional; settings: 33.3 µM; note: in the data most compounds retested in dose-response had high values
T2 sequence (whole entry): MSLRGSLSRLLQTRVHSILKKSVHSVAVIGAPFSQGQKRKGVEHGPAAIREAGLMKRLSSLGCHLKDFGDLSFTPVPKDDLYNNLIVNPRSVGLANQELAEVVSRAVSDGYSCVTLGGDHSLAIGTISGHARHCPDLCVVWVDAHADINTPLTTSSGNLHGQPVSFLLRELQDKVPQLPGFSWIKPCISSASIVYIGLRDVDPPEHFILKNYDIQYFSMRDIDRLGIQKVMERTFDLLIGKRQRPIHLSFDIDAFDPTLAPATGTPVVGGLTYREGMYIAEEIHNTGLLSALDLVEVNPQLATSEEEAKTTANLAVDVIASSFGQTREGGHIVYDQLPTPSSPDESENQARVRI

[7] = target: T3, Proteasome subunit beta (Trypanosoma cruzi) (UniProt O96673); assay: Trypanosoma cruzi proteasome chymotrypsin-like activity (TcProtChymo) assay.; note: in the data most compounds retested in dose-response had high values; format: functional; settings: 9.37 µM
T3 sequence (whole entry): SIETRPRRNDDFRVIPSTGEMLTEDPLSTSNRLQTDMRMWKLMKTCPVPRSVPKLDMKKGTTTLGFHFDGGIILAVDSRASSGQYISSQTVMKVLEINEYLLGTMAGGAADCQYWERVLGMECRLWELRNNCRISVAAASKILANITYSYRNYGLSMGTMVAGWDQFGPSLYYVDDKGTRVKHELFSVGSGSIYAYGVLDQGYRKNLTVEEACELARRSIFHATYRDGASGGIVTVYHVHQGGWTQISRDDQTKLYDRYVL

[8] = species on record: Homo sapiens; assay: To identify inhibition of the IFN signalling (Jak-Stat) pathway via expression of an eGFP reporter gene under the control of an IFN-stimulated response element (ISRE) containing MxA promoter.; format: functional; settings: 30 µM
[9] = target: T4, Tyrosyl-tRNA synthetase, putative (Trypanosoma cruzi (strain CL Brener)) (UniProt Q4DSP6); assay: Trypanosoma cruzi tyrosyl tRNA synthetase (TcYRS) _High Tyrosine SOP; format: functional; settings: 30 µM; note: in the data most compounds retested in dose-response had high values
T4 sequence (whole entry): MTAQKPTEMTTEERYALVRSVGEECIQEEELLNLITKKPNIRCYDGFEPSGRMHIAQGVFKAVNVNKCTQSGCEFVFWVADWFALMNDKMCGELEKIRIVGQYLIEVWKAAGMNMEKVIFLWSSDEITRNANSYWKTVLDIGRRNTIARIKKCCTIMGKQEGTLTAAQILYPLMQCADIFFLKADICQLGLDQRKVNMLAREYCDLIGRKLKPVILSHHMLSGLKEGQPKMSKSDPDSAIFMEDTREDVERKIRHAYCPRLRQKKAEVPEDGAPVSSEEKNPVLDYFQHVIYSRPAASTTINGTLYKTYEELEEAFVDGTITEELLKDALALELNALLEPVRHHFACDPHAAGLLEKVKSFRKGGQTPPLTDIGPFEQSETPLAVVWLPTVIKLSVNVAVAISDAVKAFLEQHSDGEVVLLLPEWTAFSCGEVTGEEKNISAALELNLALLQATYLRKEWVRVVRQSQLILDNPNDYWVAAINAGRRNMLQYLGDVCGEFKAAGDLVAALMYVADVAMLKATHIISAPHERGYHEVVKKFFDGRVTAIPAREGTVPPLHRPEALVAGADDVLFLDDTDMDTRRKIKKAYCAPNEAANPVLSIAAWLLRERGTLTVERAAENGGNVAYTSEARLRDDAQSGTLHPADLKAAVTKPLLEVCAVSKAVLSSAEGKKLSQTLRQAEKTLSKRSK

[10] = target: T4, Tyrosyl-tRNA synthetase, putative (Trypanosoma cruzi (strain CL Brener)); assay: Trypanosoma cruzi tyrosyl tRNA synthetase (TcYRS) SOP; format: functional; settings: 30 µM
[11] = target: Chromo domain-containing protein 1 (Saccharomyces cerevisiae (strain ATCC 204508 / S288c) (Baker's yeast)) (UniProt P32657); assay: ScCHD-1 Enzyme Inhibition Assay; format: functional; settings: 30 µM; note: in the data most compounds retested in dose-response had high values
Sequence of Chromo domain-containing protein 1 (Saccharomyces cerevisiae (strain ATCC 204508 / S288c) (Baker's yeast)) (P32657 whole entry, the tested form may be a part): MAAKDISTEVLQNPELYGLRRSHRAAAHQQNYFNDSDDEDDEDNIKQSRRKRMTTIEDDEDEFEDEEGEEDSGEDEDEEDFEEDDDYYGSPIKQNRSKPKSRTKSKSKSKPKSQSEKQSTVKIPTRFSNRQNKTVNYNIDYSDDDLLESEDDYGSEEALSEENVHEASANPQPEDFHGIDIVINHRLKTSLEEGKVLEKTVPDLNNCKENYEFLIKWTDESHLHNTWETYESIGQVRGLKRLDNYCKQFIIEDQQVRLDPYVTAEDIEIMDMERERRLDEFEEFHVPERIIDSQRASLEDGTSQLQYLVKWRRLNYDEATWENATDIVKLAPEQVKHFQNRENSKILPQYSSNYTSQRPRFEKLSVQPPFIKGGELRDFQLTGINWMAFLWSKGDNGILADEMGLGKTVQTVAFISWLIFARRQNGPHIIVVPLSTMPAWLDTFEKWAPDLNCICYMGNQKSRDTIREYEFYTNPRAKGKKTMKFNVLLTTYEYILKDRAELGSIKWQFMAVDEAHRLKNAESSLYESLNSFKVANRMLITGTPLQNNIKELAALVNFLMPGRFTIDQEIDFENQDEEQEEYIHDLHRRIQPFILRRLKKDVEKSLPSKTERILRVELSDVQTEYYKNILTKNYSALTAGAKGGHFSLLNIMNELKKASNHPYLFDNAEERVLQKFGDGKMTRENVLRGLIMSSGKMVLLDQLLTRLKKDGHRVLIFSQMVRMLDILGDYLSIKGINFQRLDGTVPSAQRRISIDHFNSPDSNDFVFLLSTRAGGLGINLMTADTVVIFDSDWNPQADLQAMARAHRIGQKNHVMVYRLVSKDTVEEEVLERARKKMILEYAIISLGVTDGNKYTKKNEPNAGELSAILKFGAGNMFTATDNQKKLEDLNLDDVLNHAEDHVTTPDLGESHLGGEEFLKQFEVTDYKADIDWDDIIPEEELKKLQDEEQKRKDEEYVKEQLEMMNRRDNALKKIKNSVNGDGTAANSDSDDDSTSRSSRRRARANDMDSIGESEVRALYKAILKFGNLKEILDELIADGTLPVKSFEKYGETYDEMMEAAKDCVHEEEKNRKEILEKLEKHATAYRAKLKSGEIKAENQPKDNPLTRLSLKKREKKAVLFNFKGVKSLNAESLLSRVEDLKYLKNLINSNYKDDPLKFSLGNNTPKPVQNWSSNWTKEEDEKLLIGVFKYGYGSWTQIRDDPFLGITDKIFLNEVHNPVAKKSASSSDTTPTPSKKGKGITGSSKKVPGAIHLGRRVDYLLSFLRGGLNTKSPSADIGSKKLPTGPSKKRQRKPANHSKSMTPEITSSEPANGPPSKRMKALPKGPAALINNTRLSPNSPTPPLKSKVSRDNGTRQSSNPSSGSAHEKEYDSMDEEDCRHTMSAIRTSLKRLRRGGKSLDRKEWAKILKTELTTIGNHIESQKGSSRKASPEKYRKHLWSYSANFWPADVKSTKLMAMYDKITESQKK

Sequence of Sialic acid-binding Ig-like lectin 9 (Homo sapiens) (Q9Y336 whole entry): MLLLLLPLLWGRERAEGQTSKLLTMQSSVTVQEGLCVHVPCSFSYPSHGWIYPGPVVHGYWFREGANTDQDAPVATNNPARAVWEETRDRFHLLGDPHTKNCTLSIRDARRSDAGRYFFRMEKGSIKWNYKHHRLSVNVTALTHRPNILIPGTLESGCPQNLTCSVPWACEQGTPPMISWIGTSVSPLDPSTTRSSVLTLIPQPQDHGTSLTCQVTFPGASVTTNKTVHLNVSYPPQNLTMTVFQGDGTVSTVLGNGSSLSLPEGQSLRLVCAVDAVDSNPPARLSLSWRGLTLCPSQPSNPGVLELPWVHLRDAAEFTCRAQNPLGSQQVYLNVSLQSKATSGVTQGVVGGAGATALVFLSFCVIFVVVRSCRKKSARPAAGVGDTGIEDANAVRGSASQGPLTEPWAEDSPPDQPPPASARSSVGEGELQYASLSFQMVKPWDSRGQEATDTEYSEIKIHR
Sequence of Protein translocase subunit SecA (Escherichia coli (strain K12)) (P10408 whole entry): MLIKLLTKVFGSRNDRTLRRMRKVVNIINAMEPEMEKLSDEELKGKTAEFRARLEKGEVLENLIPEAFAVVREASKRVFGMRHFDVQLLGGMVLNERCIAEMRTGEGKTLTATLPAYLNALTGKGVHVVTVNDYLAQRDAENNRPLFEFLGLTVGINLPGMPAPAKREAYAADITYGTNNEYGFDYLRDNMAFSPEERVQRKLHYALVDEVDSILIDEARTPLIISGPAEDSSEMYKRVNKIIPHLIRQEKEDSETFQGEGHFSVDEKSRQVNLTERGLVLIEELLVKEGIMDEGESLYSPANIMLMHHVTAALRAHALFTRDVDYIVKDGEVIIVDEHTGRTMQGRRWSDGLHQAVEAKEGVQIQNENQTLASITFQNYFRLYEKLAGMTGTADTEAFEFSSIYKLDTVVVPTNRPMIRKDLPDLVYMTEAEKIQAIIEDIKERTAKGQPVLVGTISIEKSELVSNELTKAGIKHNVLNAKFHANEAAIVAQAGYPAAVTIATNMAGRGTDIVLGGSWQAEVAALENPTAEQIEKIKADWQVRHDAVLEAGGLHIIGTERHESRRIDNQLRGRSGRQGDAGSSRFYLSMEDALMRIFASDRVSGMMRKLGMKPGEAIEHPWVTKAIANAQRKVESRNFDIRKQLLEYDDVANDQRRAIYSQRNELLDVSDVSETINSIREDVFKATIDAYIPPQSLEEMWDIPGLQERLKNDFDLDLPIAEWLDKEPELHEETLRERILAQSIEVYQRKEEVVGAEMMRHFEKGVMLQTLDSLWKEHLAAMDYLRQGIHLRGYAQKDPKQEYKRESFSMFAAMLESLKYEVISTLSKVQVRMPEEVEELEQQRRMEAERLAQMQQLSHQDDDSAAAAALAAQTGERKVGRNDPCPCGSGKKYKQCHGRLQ

Compound | Percent Effect [1] | Percent Effect [2] | Percent Effect [3] | Percent Effect [4] | Percent Effect [5] | Percent Effect [6] | Percent Effect [7] | Percent Effect [8] | Percent Effect [9] | Percent Effect [10] | Percent Effect [11]
CCN1C(=O)CCC12CCCN(Cc1nccs1)CC2 (stereo unspecified) | -5.45% | 8% | 11.7% | 0.513% | 2.56% | -0.699% | 8.37% | 9.53% | 7.45% | 16.7% | -1.64%
CCn1cnnc1CNC(=O)c1ccc(Cl)cc1F | -2.15% | 16.5% | -1.73% | 3.58% | 0.103% | -6.24% | 16.6% | 5.91% | 9.38% | 17.7% | -13.8%
COCCN1CCC(CNC(=O)C2(c3cc(C)cc(C)c3)CCC2)C1 (stereo unspecified) | -8.07% | 0% | -6.3% | -4.59% | -1.77% | 2.88% | -4.82% | -6.37% | 2.46% | 1.24% | 2.35%
Cc1ccc(C(=O)N2CCn3cc(CN4CCCCC4)nc3C2)o1 | -1.62% | -2.6% | 0.425% | -11.1% | -1.48% | 21.3% | 5.57% | 1.99% | -4.23% | -6.41% | 8.37%
Cc1ncnc2c1CCN(Cc1cccs1)CC2 | -2.76% | 8% | 10% | -1.57% | -6.18% | -55.7% | -1.2% | 10.4% | 8.33% | 7.5% | -6.96%
CCc1nnc(CNCC2CCCN2c2cccnn2)o1 (stereo unspecified) | -2.1% | 0% | 0.161% | 4.6% | 2.78% | -2.4% | 5.57% | 3.42% | 8.33% | 11.1% | -4.05%
Cc1noc(C)c1CCC(=O)N1CCN(CCn2cccn2)CC1 | -5.39% | 21.9% | -6.91% | 19.6% | 7.64% | 8.18% | 8.52% | 3.96% | 3.23% | 17.5% | -5.67%
O=C(c1ccnnc1)N1C[C@@H](OCC2CCCC2)[C@H]2OCCC[C@H]21 | -7.56% | 8.11% | 0.254% | -1.77% | -1.95% | 3.33% | 11.8% | -12.9% | 12.9% | -8.54% | -5.93%
Cc1ccc(NS(=O)(=O)CC2=NC(=O)n3cccc3C2=O)cc1 | -4.7% | -4% | -2.73% | 6.4% | 1.97% | -3.7% | 3.7% | -2.44% | -10.6% | -17.9% | -2.6%
CC(C)NC(=O)N1CCN(CC2CC2)CC2(CC(=O)N(C)C2)C1 (stereo unspecified) | 0.576% | -10.8% | 3.4% | -6.25% | 0% | 1.25% | 7.02% | -5.18% | 82.2% | -6.1% | 16.8%
CCc1noc(CN2CCN(C(=O)N(C)C)CC2)n1 | -5.22% | -2.53% | 7.62% | 3.9% | -5.38% | 0.38% | 4.83% | 23.4% | -5.42% | -16.5% | -4.89%
